Reference: PubChem BioAssay (EPA / NIEHS)
The source made the active and inactive calls. Rule for the calls: active = hit-call score of the fitted dose curve at least 0.9, where 1 is the maximum; inactive = score below 0.9.

How the values were obtained:
[1] = biological target: CCAAT/enhancer-binding protein beta (Homo sapiens) (UniProt P17676); test: ATG_C_EBP_CIS: Attagene CIS-FACTORIAL HepG2 Assay for human CCAAT/Enhancer Binding Protein (C/EBP) beta (AID 2282927); conditions: HepG2 Attagene cis-factorial transcription factor reporter; actives raise or lower the signal
Chain of CCAAT/enhancer-binding protein beta (Homo sapiens) (P17676 whole entry, looked up): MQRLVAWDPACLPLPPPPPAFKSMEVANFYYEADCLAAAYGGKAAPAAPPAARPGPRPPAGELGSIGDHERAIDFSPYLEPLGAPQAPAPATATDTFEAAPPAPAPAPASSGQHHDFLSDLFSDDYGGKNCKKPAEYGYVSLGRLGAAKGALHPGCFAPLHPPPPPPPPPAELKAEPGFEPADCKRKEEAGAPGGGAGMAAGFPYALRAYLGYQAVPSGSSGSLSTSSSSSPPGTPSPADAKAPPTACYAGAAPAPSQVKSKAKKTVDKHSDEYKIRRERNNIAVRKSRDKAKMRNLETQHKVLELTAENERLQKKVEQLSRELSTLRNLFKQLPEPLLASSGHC
How it was run: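 Transiently transfected HepG2 (MRTU library, endogenous TF-driven promoters); 24 h dosing; total RNA → oligo(dT) RT → PCR → 6-FAM primer extension → HpaI digest → CE; fit bidirectionally vs DMSO.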

[2] = ATG_CMV_CIS: Attagene CIS-FACTORIAL HepG2 Assay for human CMV (Internal Marker) (AID 2282928); conditions: HepG2 CMV promoter reporter, transcription factor profiling; actives raise or lower the signal;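 note: endpoint acts as a background internal control marker rather than a target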
How it was run: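 24 h chemical treatment, HepG2 with transient multi-reporter transfection; RNA → oligo(dT) RT → PCR → 6-FAM extension → HpaI digest → CE fluorescence. Bidirectional fit, DMSO negative control.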

[3] = ATG_DR4_LXR_CIS: Attagene CIS-FACTORIAL HepG2 Assay for human Liver X Receptor (LXR), DR4 submotif (AID 2282929); conditions: HepG2 Attagene DR4 cis-reporter, mRNA transcription; actives raise or lower the signal
How it was run: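 Measures endogenous transcription factor activity via a DR4-driven reporter transcript in human HepG2 cells. Compounds incubated 24 h; mRNA quantified by RT-PCR and capillary electrophoresis, analysed as gain or loss of signal versus DMSO.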

[4] = biological target: Aryl hydrocarbon receptor (Homo sapiens) (UniProt P35869); test: ATG_Ahr_CIS: Attagene CIS-FACTORIAL HepG2 Assay for human Aryl Hydrocarbon Receptor (Ahr) (AID 2282930); conditions: HepG2 AhR cis-factorial reporter transcription; actives raise or lower the signal
Chain of Aryl hydrocarbon receptor (Homo sapiens) (P35869 whole entry, looked up): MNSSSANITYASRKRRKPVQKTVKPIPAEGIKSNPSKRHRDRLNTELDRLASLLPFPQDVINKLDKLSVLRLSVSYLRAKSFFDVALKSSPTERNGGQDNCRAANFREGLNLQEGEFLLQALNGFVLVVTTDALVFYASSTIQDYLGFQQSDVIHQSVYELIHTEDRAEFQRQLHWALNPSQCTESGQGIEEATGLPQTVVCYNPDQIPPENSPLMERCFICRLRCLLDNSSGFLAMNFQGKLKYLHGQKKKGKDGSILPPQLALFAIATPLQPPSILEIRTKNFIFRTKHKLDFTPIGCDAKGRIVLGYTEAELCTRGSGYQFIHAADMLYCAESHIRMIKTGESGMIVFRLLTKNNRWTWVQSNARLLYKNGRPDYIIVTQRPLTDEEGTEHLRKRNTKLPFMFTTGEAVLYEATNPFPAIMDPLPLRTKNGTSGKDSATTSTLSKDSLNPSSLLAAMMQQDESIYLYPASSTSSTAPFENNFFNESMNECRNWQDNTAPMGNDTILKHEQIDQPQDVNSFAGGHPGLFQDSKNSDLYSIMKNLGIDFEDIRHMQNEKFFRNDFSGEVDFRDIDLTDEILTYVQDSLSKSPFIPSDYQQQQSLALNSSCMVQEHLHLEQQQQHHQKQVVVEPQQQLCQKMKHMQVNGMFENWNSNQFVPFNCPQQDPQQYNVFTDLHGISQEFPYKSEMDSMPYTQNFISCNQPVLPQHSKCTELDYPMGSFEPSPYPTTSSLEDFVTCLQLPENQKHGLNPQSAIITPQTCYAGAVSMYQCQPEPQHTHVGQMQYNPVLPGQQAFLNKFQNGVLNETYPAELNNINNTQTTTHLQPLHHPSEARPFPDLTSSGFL
How it was run: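 Read-out: reporter mRNA quantified by RT-PCR with fluorescent primer extension and capillary electrophoresis. Human HepG2 liver cells carried transfected cis-promoter reporter units and were exposed to chemical for 24 h; gain or loss fitted relative to DMSO.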

[5] = ATG_AP_1_CIS: Attagene CIS-FACTORIAL HepG2 Assay for human Activator Protein 1 (AP-1) (AID 2282931); conditions: HepG2 Attagene cis-factorial AP-1 reporter mRNA; actives raise or lower the signal
How it was run: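 Bidirectional concentration-response fitting against DMSO controls. Underlying signal: reporter mRNA from cis-promoter constructs in transiently transfected HepG2, measured after 24 h by RT-PCR and capillary electrophoresis.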

[6] = ATG_AP_2_CIS: Attagene CIS-FACTORIAL HepG2 Assay for human Activator Protein 2 (AP-2) (AID 2282932); conditions: HepG2 AP-2 cis-reporter, Attagene transcription factor profiling; actives raise or lower the signal
How it was run: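 Read-out: fluorescent reporter mRNA via RT-PCR and capillary electrophoresis, 24 h post-dose in transiently transfected HepG2. Endogenous factors drive cis-promoter reporters; gain or loss of signal fitted bidirectionally against DMSO.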

[7] = ATG_BRE_CIS: Attagene CIS-FACTORIAL HepG2 Assay for human Bone Morphogenetic Protein (BMP) Response Element (BRE) (AID 2282933); conditions: HepG2 BMP response element reporter, Attagene transcription factor profiling; actives raise or lower the signal
How it was run: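 Multiplexed cis-reporter assay, HepG2, 24 h exposure. mRNA from reporter units quantified via RT-PCR/CE; DMSO baseline; bidirectional curve fit.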

Measured: AC50

C1CCCNCC1
active: [4] 62.5 µM
inactive: [1] | [2] | [3] | [5] | [6] | [7]
